Among all 13,000 compounds or so, about 3,200 (25%) showed an effect of 50% or more. This is one part of the list.
Test system: P. falciparum stage V gametocytes
Parameters: BacTiter-Glo ATP luminescence viability of purified stage V gametocytes in 384-well plates, per cent inhibition versus DMSO
Conditions: 48 h, 5 µM; inhibitor

SMILES	% Inhibition [%]
N#Cc1ccc(-c2ccc(C(=O)NC3CCN(CCN4CCC(c5cn(CCOC6CCCCO6)c6ccccc56)CC4)CC3)cc2)cc1 (stereo not shown) [TCMDC-138855]	104.1
C1=CN(Cc2ccccc2)C=CC1=C1C=Nc2ccccc21 [TCMDC-138319]	1.652
CCc1ccc(NC(=O)c2ccc(CN3CCCN(Cc4cccc(Cl)c4)CC3)cc2)cc1 [TCMDC-136438]	-4.503
CCn1c(-c2nonc2N)nc2cnc(Oc3cccc(NC(=O)c4ccc(OCCN5CCCCC5)cc4)c3)cc21 [TCMDC-135778]	-14.59
COc1ccccc1-n1ccnc1SCC(=O)Nc1cc(C(F)(F)F)ccc1Cl [TCMDC-123823]	-21.34
CCc1cn2c3c(cc(C(=O)N[C@@H](Cc4ccccc4)[C@H](O)CNC4CCCC4)cc13)N(C)S(=O)(=O)CC2 [TCMDC-135803]	56.31
CC(=Nc1ccc(Cl)c(Cl)c1)N(C)C [TCMDC-137438]	-6.563
Cc1cccc2c(/C=C/C(=O)NC3CCC(CCN4CCc5ccc(C#N)cc5CC4)CC3)c[nH]c12 (stereo not drawn) [TCMDC-139665]	43.65
Cl.Nc1ccnc2ccc(OCCCCCCc3ccccc3)cc12 [TCMDC-139072]	-2.454
O=C(NC(c1ccccc1)c1ccc2cccnc2c1O)c1ccccc1 (stereo not shown) [TCMDC-123701]	103.7
O=C(Nc1cccc(-c2ccc(-c3nc4ccccc4[nH]3)cc2)c1)c1cccnc1 [TCMDC-136924]	-5.994
C[C@@H](NC(=O)NC(CCN1CCC2(CC1)CN(S(C)(=O)=O)c1ccccc12)c1ccc(Cl)c(Cl)c1)c1ccccc1 (stereo partly shown) [TCMDC-141767]	25.06
CC1CN(c2cnn(Cc3cccc(NC(=O)Nc4cccc(C(F)(F)F)c4)c3)c(=O)c2Cl)CC(C)N1 (stereo not drawn) [TCMDC-141933]	-18.84
O=C(Nc1cccc(-c2nn3ccccc3c2-c2ccnc(Nc3ccc(-c4cc[nH]n4)cc3)n2)c1)c1c(F)cccc1F [TCMDC-135915]	-3.577
C=CCOC1OC(COC(c2ccccc2)(c2ccccc2)c2ccccc2)C(OC(C)=O)C(OC(C)=O)C1NC(C)=O (stereo not drawn) [TCMDC-131992]	13.79
CCCCNC(=O)c1[nH]c2c(NC(=O)COc3ccccc3)cccc2c1-c1cccc(NC(=O)C(N)CO)c1 (stereo not shown) [TCMDC-140060]	-98.74
Cc1ccc(C2CCN(CCCCNC(=O)c3ccc(-c4ccc(C(F)(F)F)cc4)cc3)CC2)c(O)c1 [TCMDC-138538]	45.11
N#Cc1ccc(NC(=NC2CCCc3ccccc32)Nc2ccc(-c3ccccc3)cc2)c(O)c1 (stereo not drawn) [TCMDC-140207]	-97.78
CCN(CC)CCNc1ccnc2c3ccccc3n(C)c12 [TCMDC-131844]	2.979
C[C@@H]([C@@H](CCCc1ccc(Cl)cc1)C(=O)N[C@H](C(=O)Nc1cccnc1)C(C)(C)C)N(O)C=O [TCMDC-138383]	-4.065
CCC(C)NS(=O)(=O)c1ccc2nc(Nc3ccc(C)c(Cl)c3)n(C3CCCCC3)c2c1 (stereo not drawn) [TCMDC-136233]	-49.77
FC(F)(F)c1ccc(-c2cncc(-c3ccc(C(F)(F)F)cc3)n2)cc1 [TCMDC-138711]	-27.18
c1ccc2c(c1)CN(CC1CC1)CC1(CCN(Cc3c[nH]c4cnccc34)CC1)O2 [TCMDC-133375]	-19.67

SMILES	% Inhibition [%]
O=C(COc1ccccc1Cc1ccccc1)Nc1cc(Cl)ccc1-n1cncn1 [TCMDC-125098]	-48.08
CCCn1cc2c(ccc3nc(N)nc(N)c32)n1 [TCMDC-137858]	22.58
O=C(NCCc1cccc(Cl)c1Cl)c1ccc(N2CCN(c3ccncc3)CC2)nc1 [TCMDC-134587]	10.14
O=C(Nc1ccc2c(ccn2C2CCCN(Cc3cc(F)cc(F)c3F)CC2)c1)c1ccco1 (stereo not drawn) [TCMDC-135087]	26.42
CN(C(=O)/C=C/c1ccccc1F)C1CCN(CCCCCNC(=O)/C=C/c2ccc(Cl)c(Cl)c2)CC1 [TCMDC-139992]	46.22
CC1(C)N=C(NC(=O)c2cc([N+](=O)[O-])cc([N+](=O)[O-])c2)N=C(N)N1OCc1cccc2ccccc12 [TCMDC-131584]	-17.03
CNC(=O)CNC(=O)COc1cccc2ccccc12 [TCMDC-131646]	8.257
Cc1ccc(Nc2nc(-c3ccccn3)cs2)nc1 [TCMDC-125854]	98.08
O=C(c1cccc(Br)c1)N1CCN(c2ccc([N+](=O)[O-])c(NC3CC3)c2)CC1 [TCMDC-123536]	60.19
O=C(/C=C/c1ccc(Cl)c(Cl)c1)N(Cc1ccccc1)C1CCC(CN2CCC(c3c[nH]c4ccccc34)CC2)CC1 (stereo not drawn) [TCMDC-140359]	26.1
CCCCCCCN1CCC(CC(=O)Nc2ccnc3ccc(OC)cc23)CC1 [TCMDC-139181]	71.31
CCCNC(=O)CN1CN(c2ccccc2)C2(CCN(C(=O)c3ccc(C(C)(C)C)cc3)CC2)C1=O [TCMDC-125173]	-65.45
CCOC(=O)c1ccc(N2CCCCC2)c(NC(=O)C(Cl)(Cl)Cl)c1 [TCMDC-125786]	-22.75
CC(C)C[C@H]1C(=O)N[C@H](C2Cc3ccccc3C2)C(=O)N1[C@@H](C(=O)Nc1ccccc1OCc1ccccc1)c1ccc(F)cc1F [TCMDC-138775]	-10.16
FC(F)(F)c1ccc(/C=C/c2cncnc2Nc2ccc3nc(Cc4ccccc4)[nH]c3c2)cc1 [TCMDC-138660]	-4.612
COc1cc(C(=O)Nc2cccc(-c3nc4ccccc4[nH]3)c2)ccc1OC(C)=O [TCMDC-123603]	-70.82
Cc1ccc(C2CCN(CCCCNC(=O)c3ccc(-c4ccc(C#N)cc4)cc3)CC2)c(O)c1 [TCMDC-138658]	-70.86
CN1CCCC(CN2CCN(Cc3cccc(-c4ccc(-c5nc6ccccc6[nH]5)s4)c3)CC2)C1.O=C(O)C(F)(F)F (stereo not shown) [TCMDC-133904]	49.15
CCOc1ccc(NC(=O)c2ccc(NCCCN3CC(C)CC(C)C3)c([N+](=O)[O-])c2)cc1 (stereo not drawn) [TCMDC-125692]	30.09
COC(=O)c1sc(-c2ccc(Cl)cc2)cc1N(CCCN1CCC(N2CCCCC2)CC1)S(=O)(=O)c1ccc(C)cc1 [TCMDC-135561]	98.34
Cc1[nH]c(C)c(-c2ccc(-c3ccccc3Cl)nc2)c(=O)c1Cl [TCMDC-136303]	74.15
COc1c(C2CCN(CCCCNC(=O)c3ccc(-c4ccc(C#N)cc4)cc3)CC2)cc(Cl)c2c1CCCC2 [TCMDC-135288]	-31.75
COc1cc(C(C)C)ccc1C1CCN(CCCCNC(=O)c2ccc(NC(=O)c3ccc(Cl)cc3)cc2)CC1 [TCMDC-138403]	115.5

SMILES	% Inhibition [%]
Cc1cccc(C(=O)Nc2ccnc(N(C)CCCN(C)Cc3cccc(C#N)c3)c2)c1 [TCMDC-134968]	26.78
Cc1[nH]c(C)c(-c2ccc(-c3ccccc3F)nc2)c(=O)c1Cl [TCMDC-135927]	68.96
O=C(Nc1ccc(OC2CCN(Cc3ccc(F)cc3)CC2)c(Cl)c1)c1ccccc1 [TCMDC-133751]	2.198
O=C(Nc1ccccc1Br)c1cn(-c2ccccc2)nc1-c1cccc([N+](=O)[O-])c1 [TCMDC-124624]	18.14
CCOc1ccc(-c2nonc2NC(=O)c2ccccc2)cc1OCC [TCMDC-125199]	91.48
Cc1cccc2[nH]c(-c3cccc(-c4cccc(NC(=O)c5ccoc5)c4)c3)nc12 [TCMDC-136846]	20.35
Cc1cccc(-c2nc(Nc3ccncc3)c3cc(N(C)C)ccc3n2)n1 [TCMDC-135308]	101.1
c1ccc(CCNCc2cccc(-c3ccc(CNc4ccc5ncccc5c4)cc3)c2)cc1 [TCMDC-140724]	87.5
Cc1cccc(NC(c2cccs2)c2c(NC(=O)c3ccccc3)sc(C)c2C)n1 (stereo not shown) [TCMDC-124747]	-63.38
O=C(NCCCNc1ccc2ccccc2n1)c1cc2c(Cl)cc(Cl)cc2[nH]1 [TCMDC-140378]	3.853
COc1ccccc1C1CCN(CCCCNC(=O)c2ccc(NC(=O)c3ccc(Cl)cc3)cc2)CC1 [TCMDC-138239]	21.16
Cc1nc2ccc3ccc(CNc4ccc(C(=O)N[C@@H](CCC(=O)O)C(=O)O)c(F)c4)cc3c2c(=O)[nH]1 [TCMDC-138112]	-4.938
Cc1nnc2c(NC(=O)NC3CCCC3)cc3ccc(-c4cccc(CN(C)C)c4)cc3n12 [TCMDC-136731]	62.95
COc1ccc(CNCc2ccsc2)cc1-c1ccc(S(=O)(=O)NCCN2CCCC2)c(C)c1 [TCMDC-132225]	105.9
Cc1[nH]nc2cc(Nc3ccnc(Nc4ccc(CN5CCOCC5)cc4)n3)ccc12 [TCMDC-138633]	14.24
COc1ccc2c(=O)c3ccc(OC)cc3[nH]c2c1 [TCMDC-132054]	37.12
O=C(Nc1ccc(-c2ccccc2)s1)N[C@H]1CCN(Cc2ccc(OCCCN3CCCCC3)cc2)C1 [TCMDC-141789]	86.03
O=C(O)C(F)(F)F.c1cc(-c2ccc(CNC3CCOCC3)cc2)cc(-c2nc3ccccc3[nH]2)c1 [TCMDC-132572]	48.89
Cc1sc2nc(CSc3ccccc3)nc(N3CCN(CC(=O)NC4CC4)CC3)c2c1C [TCMDC-125266]	47.29
CC(C)(C)c1ccc(NC(=O)c2ccc(CN3CCCN(Cc4ccc(F)cc4)CC3)cc2)cc1 [TCMDC-136435]	-15.47
COc1ccc(C2CC(=O)C3=C(C2)NC(C)=C(C(=O)OC(C)C)C3c2c(F)cccc2Cl)cc1OC (stereo not shown) [TCMDC-124040]	34.34
